Measured values as given in publication PMC5540273 (PLoS ONE, 2017).
Several values for one entry are separate records, joined by “and”; a condition that tells them apart may be missing. Identical values can stand only once. Like-named read-outs stand apart in the source and are kept apart here.

Experiments:
[1] = tested on: ACVR2B; details: n = 1
[2] = tested on: ACVRL1; details: concentration: 1 μM, replicates: in singlicate; n = 1
[3] = tested on: T1, ADCK3; details: n = 1
T1 construct: gene CABC1

[4] = tested on: ADCK4; details: n = 1
[5] = tested on: AKT1; details: concentration: 1 μM, replicates: in singlicate; n = 1
[6] = tested on: AKT2; details: n = 1
[7] = tested on: AKT3; details: concentration: 1 μM, replicates: in singlicate; n = 1
[8] = tested on: ALK; details: n = 1
[9] = tested on: T2, AMPK-alpha1; details: n = 1
T2 construct: gene PRKAA1

[10] = tested on: T3, AMPK-alpha2; details: n = 1
T3 construct: gene PRKAA2

[11] = tested on: ANKK1; details: n = 1
[12] = tested on: T4, ARK5; details: n = 1
T4 construct: gene NUAK1

[13] = tested on: T5, ASK1; details: n = 1
T5 construct: gene MAP3K5

[14] = tested on: T6, ASK2; details: n = 1
T6 construct: gene MAP3K6

[15] = tested on: AURKA; details: n = 1
[16] = tested on: AURKB; details: n = 1
[17] = tested on: AURKC; details: n = 1
[18] = tested on: AXL; details: n = 1
[19] = tested on: T7, BIKE; details: n = 1
T7 construct: gene BMP2K

[20] = tested on: BLK; details: n = 1
[21] = concentration: 1 μM,replicates: in singlicate, 1 µM
[22] = concentration: 1 μM, replicates: in singlicate
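Also: KINOMEscan kinase panel screen.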

CSc1nn2c(=O)cc(N3CCOCC3)nc2n1Cc1cccc(C(F)(F)F)c1C [GSK2363608]
%Inh [1, 21]: 3% and 0%
%Inh [2]: 0%
%Inh [3, 21]: 5% and 0%
%Inh [4, 21]: 31% and 22%
%Inh [5]: 0%
%Inh [6, 21]: 9% and 13%
%Inh [7]: 0%
%Inh [8, 21]: 23% and 31%
%Inh [9, 21]: 0% and 2%
%Inh [10, 21]: 14% and 0%
%Inh [11, 21]: 0% and 10%
%Inh [12, 21]: 13% and 8%
%Inh [13, 21]: 14% and 0%
%Inh [14, 21]: 86% and 7%
%Inh [15, 21]: 0% and 1%
%Inh [16, 21]: 0% and 29%
%Inh [17, 21]: 24% and 0%
%Inh [18, 21]: 3% and 4%
%Inh [19, 21]: 20% and 0%
%Inh [20, 21]: 8% and 9%

COc1cc2ncnc(Nc3ccc4nc(-c5ccccc5)[nH]c4c3)c2cc1OC.Cl [GW282450]
%Inh [1, 22]: 0%
%Inh [2]: 0%
%Inh [3, 22]: 10%
%Inh [4, 22]: 16%
%Inh [5]: 0%
%Inh [6, 22]: 0%
%Inh [7]: 0%
%Inh [8, 22]: 0%
%Inh [9, 22]: 0%
%Inh [10, 22]: 0%
%Inh [11, 22]: 16%
%Inh [12, 22]: 0%
%Inh [13, 22]: 0%
%Inh [14, 22]: 0%
%Inh [15, 22]: 99.1%
%Inh [16, 22]: 28%
%Inh [17, 22]: 48%
%Inh [18, 22]: 23%
%Inh [19, 22]: 14%
%Inh [20, 22]: 26%

COc1ccc(Nc2nccc(-c3cccc(NC(=O)c4cc5cc(F)ccc5[nH]4)c3)n2)cc1 [GSK1229782]
%Inh [1, 22]: 19%
%Inh [2]: 0%
%Inh [3, 22]: 8%
%Inh [4, 22]: 61%
%Inh [5]: 0%
%Inh [6, 22]: 18%
%Inh [7]: 31%
%Inh [8, 22]: 29%
%Inh [9, 22]: 34%
%Inh [10, 22]: 18%
%Inh [11, 22]: 0%
%Inh [12, 22]: 28%
%Inh [13, 22]: 0%
%Inh [14, 22]: 0%
%Inh [15, 22]: 16%
%Inh [16, 22]: 0%
%Inh [17, 22]: 66%
%Inh [18, 22]: 9%
%Inh [19, 22]: 57%
%Inh [20, 22]: 41%

CN1C(=O)C(Nc2ccc(Cl)c(C(=O)O)c2)=C(c2ccc(Cl)cc2)C1=O [SB-404290]
%Inh [1, 22]: 0%
%Inh [2]: 0%
%Inh [3, 22]: 0%
%Inh [4, 22]: 10%
%Inh [5]: 0%
%Inh [6, 22]: 0%
%Inh [7]: 1%
%Inh [8, 22]: 0%
%Inh [9, 22]: 6%
%Inh [10, 22]: 0%
%Inh [11, 22]: 0%
%Inh [12, 22]: 0%
%Inh [13, 22]: 0%
%Inh [14, 22]: 33%
%Inh [15, 22]: 19%
%Inh [16, 22]: 31%
%Inh [17, 22]: 5%
%Inh [18, 22]: 10%
%Inh [19, 22]: 0%
%Inh [20, 22]: 0%

Cl.c1ccc(-c2n[nH]cc2-c2ccnc(-c3ccc(CN4CCOCC4)cc3)c2)nc1 [GW776245]
%Inh [1, 22]: 9%
%Inh [2]: 0%
%Inh [3, 22]: 34%
%Inh [4, 22]: 0%
%Inh [5]: 17%
%Inh [6, 22]: 0%
%Inh [7]: 0%
%Inh [8, 22]: 0%
%Inh [9, 22]: 0%
%Inh [10, 22]: 14%
%Inh [11, 22]: 0%
%Inh [12, 22]: 0%
%Inh [13, 22]: 1%
%Inh [14, 22]: 0%
%Inh [15, 22]: 0%
%Inh [16, 22]: 6%
%Inh [17, 22]: 8%
%Inh [18, 22]: 0%
%Inh [19, 22]: 20%
%Inh [20, 22]: 9%

O=C(Nc1ccc2c(c1)OCO2)NC1CCN(c2ccnc(Nc3ccc(F)cc3)n2)C1 (centres unmarked) [GSK1379724]
%Inh [1, 22]: 0%
%Inh [2]: 0%
%Inh [3, 22]: 6%
%Inh [4, 22]: 36%
%Inh [5]: 0%
%Inh [6, 22]: 0%
%Inh [7]: 0%
%Inh [8, 22]: 29%
%Inh [9, 22]: 10%
%Inh [10, 22]: 0%
%Inh [11, 22]: 0%
%Inh [12, 22]: 8%
%Inh [13, 22]: 3%
%Inh [14, 22]: 0%
%Inh [15, 22]: 0%
%Inh [16, 22]: 99.4%
%Inh [17, 22]: 52%
%Inh [18, 22]: 5%
%Inh [19, 22]: 27%
%Inh [20, 22]: 19%

Cc1cc(N2Cc3ccccc3C2)nc(Nc2ccc(S(=O)(=O)N3CCOCC3)cc2)n1.Cl [GSK1669917]
%Inh [1, 22]: 0%
%Inh [2]: 0%
%Inh [3, 22]: 7%
%Inh [4, 22]: 8%
%Inh [5]: 96.3%
%Inh [6, 22]: 0%
%Inh [7]: 0%
%Inh [8, 22]: 5%
%Inh [9, 22]: 0%
%Inh [10, 22]: 16%
%Inh [11, 22]: 24%
%Inh [12, 22]: 0%
%Inh [13, 22]: 0%
%Inh [14, 22]: 0%
%Inh [15, 22]: 0%
%Inh [16, 22]: 0%
%Inh [17, 22]: 0%
%Inh [18, 22]: 0%
%Inh [19, 22]: 9%
%Inh [20, 22]: 16%

COC(=O)c1c(-c2ccccc2)c2cc(C(=O)O)ccc2c(=O)n1Cc1ccccc1
%Inh [1, 22]: 0%
%Inh [2]: 20%
%Inh [3, 22]: 0%
%Inh [4, 22]: 0%
%Inh [5]: 0%
%Inh [6, 22]: 0%
%Inh [7]: 1%
%Inh [8, 22]: 0%
%Inh [9, 22]: 0%
%Inh [10, 22]: 7%
%Inh [11, 22]: 0%
%Inh [12, 22]: 5%
%Inh [13, 22]: 0%
%Inh [14, 22]: 0%
%Inh [15, 22]: 0%
%Inh [16, 22]: 11%
%Inh [17, 22]: 0%
%Inh [18, 22]: 0%
%Inh [19, 22]: 0%
%Inh [20, 22]: 0%

O=C(Nc1n[nH]c2nc(-c3nccs3)c(Br)cc12)C1CCCC1 [SB-742609]
%Inh [1, 22]: 11%
%Inh [2]: 0%
%Inh [3, 22]: 0%
%Inh [4, 22]: 14%
%Inh [5]: 0%
%Inh [6, 22]: 10%
%Inh [7]: 1%
%Inh [8, 22]: 26%
%Inh [9, 22]: 0%
%Inh [10, 22]: 18%
%Inh [11, 22]: 0%
%Inh [12, 22]: 0%
%Inh [13, 22]: 0%
%Inh [14, 22]: 13%
%Inh [15, 22]: 0%
%Inh [16, 22]: 13%
%Inh [17, 22]: 11%
%Inh [18, 22]: 0%
%Inh [19, 22]: 0%
%Inh [20, 22]: 31%

Nc1ncnc2[nH]c(-c3ccccc3)nc12 [AH5015]
%Inh [1, 22]: 0%
%Inh [2]: 0%
%Inh [3, 22]: 25%
%Inh [4, 22]: 12%
%Inh [5]: 0%
%Inh [6, 22]: 9%
%Inh [7]: 0%
%Inh [8, 22]: 33%
%Inh [9, 22]: 2%
%Inh [10, 22]: 17%
%Inh [11, 22]: 14%
%Inh [12, 22]: 0%
%Inh [13, 22]: 5%
%Inh [14, 22]: 20%
%Inh [15, 22]: 100%
%Inh [16, 22]: 24%
%Inh [17, 22]: 14%
%Inh [18, 22]: 0%
%Inh [19, 22]: 24%
%Inh [20, 22]: 10%
